# This is a sample that favours compounds with a hit; in the whole collection about 19% have one here.
# HT1080 IDH1KD tx = kills HT-1080 cells with IDH1 knockdown; Potency, µM (titrated, usually from 46.1 µM), for the others: top-dose activity, negative = toxicity, most hits filed as cytotoxic; 360,000 compounds, 2% hits; HT-1080 IDH1 knockdown viability, ATP luminescence, 48 h;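 further: potency means the concentration at half of the fitted maximal effect; 0% = DMSO wells and -100% = cell-free medium wells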
#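 Luminescent ATP read-out (CellTiter-Glo, 10 min at room temperature) after 48 h compound exposure at 37 °C gave viability of IDH1-knockdown HT-1080 cells. Activity was normalised to DMSO and cell-free wells, then fitted as concentration-response curves.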
# DT40 TDP1 CPT = growth inhibition of DT40 Tdp1-/-;hTDP1 cells with camptothecin (screen for TDP1 inhibitors); chicken DT40 Tdp1-/-;hTDP1 cells + 20 nM CPT, ATP luminescence, 48 h; Potency, µM (series often up to 46.2 µM), without a hit: at the top dose activity change, negative = growth inhibition, actives largely listed as inhibitors; 420,000 compounds, 12% hits; further: potency means the concentration at half of the fitted maximal effect; nearly all actives have a fitted effect of over 55% in size
#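 Chicken DT40 Tdp1-/- cells complemented with human TDP1, 400 cells/well, exposed to compounds plus 20 nM camptothecin for at least 48 h at 37 C; viability read as ATP content by CellTiter-Glo luminescence.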
# ELG1 repair inh = ELG1-dependent DNA repair inhibition; HEK293T ELG1-luciferase reporter, luminescence, 16 h; DNA damage induced by 5-fluorouridine; Potency, µM (highest dose often 46.1 µM), for the others: at the highest dose activity change, negative = inhibition, most hits filed as inhibitors; 330,000 compounds, 2.3% hits; AID 504467; further: potency means the concentration at half of the fitted maximal effect; nearly all actives have a fitted effect of over 55% in size
#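 Reporter activity after DNA damage by 5-fluorouridine is monitored. Compound-treated cells incubate 16 hr at 37 °C, then ONE-Glo is added for 30 min before luminescence reading.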
# HT1080-NT tox = kills 2HG-producing HT-1080-NT fibrosarcoma cells | HT-1080-NT fibrosarcoma viability, CellTiter-Glo ATP luminescence, 48 h | 360,000 compounds, 1.6% hits | AID 686970 | Potency, µM (series often up to 46.1 µM), for inactives: at the top dose activity, negative = less viability, actives largely listed as cytotoxic;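 further: NT is the 2HG producing partner of a matched IDH1 knockdown line; potency means the concentration at half of the fitted maximal effect; 0% = DMSO-treated cells and -100% = media-only wells without cells; nearly all actives have a fitted effect of over 55% in size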
#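 Toxicity toward the 2HG-producing NT line was scored as %Activity, normalised to DMSO and no-cell wells, from CellTiter-Glo luminescence after 48 hours' treatment.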
# IL-1B inflam inh = inhibitors of inflammasome signaling (IL-1 beta secretion); 360,000 compounds, 4.7% hits; activity change, % at 57.5 µM; THP-1 LPS/ATP IL-1B secretion, AlphaLISA, 16 h; hits give low values; AID 743279; in the data active means activity change below about -50%; inconclusive means mostly about -30% to -49%
#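 Secreted IL-1B measured by AlphaLISA bead assay after 16 h compound exposure of THP-1 cells; compounds (final up to 57.5 uM) added 1 h before LPS (250 ng/mL) and ATP (1.25 mM) stimulation; lower signal means less secretion.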
# DT40 TDP1 no CPT = qHTS for Inhibitors of human tyrosyl-DNA phosphodiesterase 1 (TDP1): qHTS in cells in absence of CPT; DT40 Tdp1-/- hTDP1 cells, no CPT, ATP luminescence, 48 h; Potency, µM (top dose mostly 46.2 µM), for the others: at the top dose activity change, negative = growth inhibition, actives largely listed as inhibitors; 420,000 compounds, 15% hits; further: potency means the concentration at half of the fitted maximal effect; nearly all actives have a fitted effect of over 55% in size
#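 Growth of hTDP1-complemented DT40 Tdp1-knockout cells is measured by ATP luminescence after at least 48 hr compound exposure at 37 °C, with DMSO substituting for the 20 nM CPT used in the parallel screen.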
# The depositor's hits bear a star; ? = inconclusive; / = no result shown; [ ] = remark or other dose. Unless noted, the call rests on the fitted dose curve; in most records, active means well fitted curve in the direction sought with a large enough effect; inconclusive means small, poorly fitted or top-dose-only effect, or another doubt; inactive means no such curve, though single readings can be large; an effect the other way counts as inactive or inconclusive. Unless noted, on the % scale 0 is the no-effect control and ±100 the full control effect.
SMILES,HT1080 IDH1KD tx,DT40 TDP1 CPT,ELG1 repair inh,HT1080-NT tox,IL-1B inflam inh,DT40 TDP1 no CPT
S=C1NC(c2ccccc2)N2C(=S)NC(c3ccccc3)N12 (configuration not stated),10.9%,2.2%,?,13.6%,-6.6,-20.5%
CN1CCN(C2CCCCC2NS(=O)(=O)c2ccc(Cl)cc2)CC1 (configuration not stated),-13.6%,-17.2%,?,-13.7%,0.0,4.9%
CN(CC1COc2ccccc2O1)C(=O)c1cccc(S(=O)(=O)N2CCCC2)c1 (configuration not stated),?,?,0.9%,-1.5%,6.0,?
CCOC(=O)N1CCN(c2c(-c3ccccc3)c3cc(Cl)ccc3[nH]c2=O)CC1,2.3%,?,23.4%,16.5%,?,?
Cc1c(C)n(Cc2ccccc2)c2ccc(C(=O)NCc3ccc(OC(C)C)cc3)cc12,/,16.4µM*,/,/,/,11.6µM*
Cc1ccc(CN2CCN(Cc3c[nH]c4ccccc34)CC2CCO)o1 (configuration not stated),-0.3%,7.31µM*,-0.9%,-26.1%,-0.1,?
CCOc1ccccc1NC(=O)c1c(NC(=O)COc2ccc(Cl)cc2)sc2c1CCCCC2,/,-4.4%,/,/,/,-1.0%
COc1ccc(CNc2nc(C)c([N+](=O)[O-])c(C)c2C#N)cc1,-12.5%,18.4µM*,-13.5%,-1.1%,-11.9,?
COc1ccc(CNC(=O)c2cnn(-c3ccc(C)cc3)c2C2CCN(C(=O)OC(C)(C)C)CC2)cc1,/,9.2µM*,/,/,/,20.6µM*
COC(=O)[C@@H]1CCCN1Cc1ccc2c(c1)CN(Cc1nccs1)CCO2,/,-2.6%,/,/,/,2.0%
O=C(NCc1nc(-c2ccccc2)no1)c1ccc2c(c1)OCO2,-2.4%,-15.1%,-2.8%,6.3%,0.0,-17.6%
CC1(C)OC(=O)C2=C(C[C@@H](C3CC3)O[C@@H]2C2CC2)O1,5.3%,6.3%,/,19.9%,11.7,-15.8%
CCc1cccc(C)c1NC(=O)C(CC)Sc1nncn2c1cc1occc12 (configuration not stated),/,20.6µM*,/,/,/,20.6µM*
O=C(Cc1csc(Nc2nc(=S)[nH]c3ccccc23)n1)N1CCN(c2cccc(C(F)(F)F)c2)CC1,-1.0%,?,?,-9.7%,40.6,16.4µM*
COc1ccc(OC)c(NC(=O)c2cc3cccc(OC)c3oc2=O)c1,/,-11.8%,/,/,/,-13.4%
Cc1cccc(NC(=O)CSc2nnc(CNC(=O)c3ccc(S(=O)(=O)N(C)C)cc3)n2-c2cccc(C)c2)c1,-4.3%,16.4µM*,-15.5%,-0.6%,-4.4,?
CCNC(=S)NNC(=O)c1ccc(OC)cc1,11.6%,-3.3%,-6.4%,7.3%,29.2,-5.2%
O=C1CCSc2ccc(Cl)cc2N1Cc1ccc(Cl)cc1,-3.9%[9.24 µM],?,10.4%,-24.8%,?,29.1µM*
COc1cc(=O)n2c(c1C(=O)NCc1ccco1)CCN(Cc1ccc(F)cc1Cl)CC2,/,0.206µM*,/,/,/,2.91µM*
CCOC(=O)c1ccc(NC(=O)CN2CCCCC2)cc1,/,-5.8%,/,/,/,-25.4%
CS(=O)(=O)Nc1cccc(C(=O)CC2(O)C(=O)Nc3ccc(Br)cc32)c1 (configuration not stated),0.1%,?,-10.0%,-0.1%,39.4,20.6µM*
CC(C)C(NS(C)(=O)=O)c1nnc2n1CCN(Cc1cccc3ncccc13)CC2 (configuration not stated),/,-0.5%,/,/,/,-13.0%
O=C(Cc1c(F)cccc1Cl)Nc1cc(S(=O)(=O)N2CCOCC2)ccc1N1CCCC1,-2.6%,-19.3%,0.5%,1.6%,?,-16.7%
O=C(Cn1ncc2c(=O)oc3ccccc3c21)NCc1ccccc1Cl,/,5.0%,/,/,/,-17.6%
Cn1c(=NC(=O)CS(=O)(=O)c2ccccc2)sc2cc([N+](=O)[O-])ccc21,0.1%,5.0%,-7.7%,18.2%,-1.7,?
SMILES,HT1080 IDH1KD tx,DT40 TDP1 CPT,ELG1 repair inh,HT1080-NT tox,IL-1B inflam inh,DT40 TDP1 no CPT
O=C(N/N=C/c1ccccc1Br)c1ccc(CSc2cccc3cccnc23)cc1,1.4%,-15.0%,20.6µM*,5.4%,2.2,0.4%
Oc1c(/C=C/C=C/C=Nc2ccccc2)sc(=S)n1Cc1ccccc1,9.9%,?,?,9.4%,0.0,20.6µM*
CS(=O)(=O)c1ccc(S(=O)CC(=O)Oc2ccc(Cl)cc2)c([N+](=O)[O-])c1 (configuration not stated),18.4µM*,1.16µM*,?,23.1µM*,-98.8*,0.581µM*
CCc1ccc(C(C)NC(=O)c2ncn[nH]2)cc1 (configuration not stated),-2.6%,-7.6%,9.3%,0.8%,12.4,-0.8%
CC1CCCCC12NC(=O)N(CC(=O)N1CCN(c3ncccn3)CC1)C2=O (configuration not stated),-2.0%,-0.6%,19.5%,2.5%,5.0,?
C(=C\c1nc(-c2ccccc2)no1)/c1ccccc1,2.4%,-29.7%,?,20.3%,-18.5,8.3%
CCc1ccc(Sc2cc(C(=O)NCc3ccccc3OC)c3ccccc3n2)cc1,/,20.6µM*,/,/,/,18.4µM*
COc1cc2c(cc1OC)CN(C(=O)/C=C/c1cc(OC)c(OC)c(OC)c1)CC2,-5.8%,?,?,-6.8%,-11.7,9.2µM*
CC(C)C1CCN(C(=O)C2CCC(=O)N(CCc3ccc(Cl)cc3)C2)CC1 (configuration not stated),-0.8%,?,-16.5%,-0.3%,-26.2,?
CCC1CCCCN1C(=O)COc1c(Br)cc(Br)c2cccnc12 (configuration not stated),-28.1%,?,?,-0.6%,-14.9,?
CC(OC(=O)c1ccc2c(c1)OCCO2)C(=O)c1ccccc1 (configuration not stated),13.8%,0.6%,?,0.4%,-9.3,-5.9%
COc1cc(C(=O)Nc2sc3c(c2C#N)CCN(C(C)=O)C3)cc(OC)c1OC,-7.3%,?,-12.7%,-16.7%,-11.2,?
CCNc1ccc(S(=O)(=O)N(C)C)cc1NCC(=O)Nc1ccccc1F,3.5%,-10.8%,-26.2%,7.6%,7.7,?
CC(=O)c1ccccc1NC(=O)CSc1nc2ccccc2c(=O)n1CCCN1CCOCC1,?,?,?,2.6%,8.0,?
O=C(O)CSCC(=O)N1CCN(c2nc3cc(Cl)ccc3s2)CC1,12.4%,-0.1%,1.6%,4.7%,-3.4,15.9%
O=C(CN1CCCC1c1cccs1)Nc1cc(S(=O)(=O)N2CCCCC2)ccc1Cl (configuration not stated),?,16.4µM*,/,-29.1%,-14.7,?
